Data on 24 compounds can be found in PubChem BioAssay (EPA / NIEHS).

Test [1] is described as follows: BSK_BT_Bcell_Proliferation: Viability Assessment in the BioMAP Diversity Plus: BT Assay for B cell Proliferation (AID 2284227). Particulars: primary human B cells with PBMC. An outline of the steps: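 Human B cells co-cultured with PBMC were dosed with test chemicals and relative cell number was quantified by SRB staining at 72 h. Cells were fixed in 10% TCA, stained with 0.1% SRB and read at 560 nm. Activity was fitted in the positive direction against DMSO.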

Read-out in test [2]: Interleukin 6 (IL6), IL6 (gene 3569)
The test can be described thus: BSK_BT_xIL6: BioMAP Diversity Plus: BT Assay for Interleukin 6 (IL6) Biomarker Activity (AID 2284228). Particulars: primary human B cells with PBMC. The method in brief:
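Chemical added to human B cell/PBMC co-culture → 24 h → supernatant IL-6 by Luminex xMAP → fit vs DMSO baseline, upward direction.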

Read-out in test [3]: Interleukin 17A (IL17A), IL17A (gene 3605)
The test can be described thus: BSK_BT_xIL17A: BioMAP Diversity Plus: BT Assay for Interleukin 17A (IL17A) Biomarker Activity (AID 2284229). As to conditions: primary human B cells with PBMC. The method in brief:
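Chemicals were added to a human B cell and PBMC co-culture. After 24 h, secreted IL-17A was measured with Luminex xMAP. Curves were fitted in the positive direction, with DMSO wells as baseline.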

Read-out in test [4]: Tumor necrosis factor (Homo sapiens) (UniProt P01375)
The test can be described thus: BSK_BT_xTNFa: BioMAP Diversity Plus: BT Assay for Tumor necrosis factor alpha (TNF-alpha) Biomarker Activity (AID 2284230). Particulars: primary human B cells with PBMC. The method in brief: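 B cells with PBMC in co-culture, dosed and sampled at 24 h; secreted TNF-alpha measured by Luminex xMAP bead assay. Activity fitted in the gain direction against DMSO as negative control and baseline.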

Read-out in test [5]: Vascular cell adhesion molecule 1 (VCAM1), VCAM1 (gene 7412)
The test can be described thus: BSK_MyoF_VCAM1: BioMAP Diversity Plus: MyoF Assay for Vascular cell adhesion molecule 1 (VCAM1) Biomarker Activity (AID 2284231). As to conditions: primary human lung fibroblasts. The method in brief:
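Steps: fibroblasts from human lung exposed to compound; biomarker quantified by ELISA at 24 h; values analysed for upward change over the DMSO baseline.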

Read-out in test [6]: Collagen I, COL1A1 (gene 1277)
The test can be described thus: BSK_MyoF_CollagenI: BioMAP Diversity Plus: MyoF Assay for Collagen I Biomarker Activity (AID 2284238). Particulars: primary human lung fibroblasts. The method in brief: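 Multiplexed primary human lung fibroblast system; Collagen I measured by ELISA at 24 h post-dose. Increases are referenced to DMSO.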

Several values for one entry are separate records, joined by “and”; a condition that tells them apart may be missing. Identical values can stand only once. Activity calls are given as the source filed them. How the source made its calls: active means hit-call score of the fitted dose curve at least 0.9, where 1 is the maximum; inactive means score below 0.9.

Sequence of Tumor necrosis factor (Homo sapiens) (P01375 whole entry, looked up): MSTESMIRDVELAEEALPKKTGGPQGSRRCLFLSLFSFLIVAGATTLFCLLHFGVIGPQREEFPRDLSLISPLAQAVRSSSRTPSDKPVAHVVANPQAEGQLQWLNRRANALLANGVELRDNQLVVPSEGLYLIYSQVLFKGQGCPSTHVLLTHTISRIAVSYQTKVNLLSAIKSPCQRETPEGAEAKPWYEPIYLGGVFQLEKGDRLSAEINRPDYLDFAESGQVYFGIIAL

With `Fc1ccc(Br)cc1`, the result in test [1], in test [2], in test [3], in test [4], in test [5] and in test [6] was inactive.

`CCCCC1C(=O)N(c2ccccc2)N(c2ccccc2)C1=O`: the result in test [1], in test [2], in test [3], in test [4], in test [5] and in test [6] was inactive.

Take `C=CC(=O)OCCCCCCCC(C)C`: the outcome in test [1], in test [2], in test [3], in test [4], in test [5] and in test [6] was inactive.

With `CCCCCCC=O`, the result in test [1], in test [2], in test [3], in test [5] and in test [6] was inactive.

On to `COC(OC)(C(=O)c1ccccc1)c1ccccc1`, for which the result in test [1], in test [2], in test [3], in test [4], in test [5] and in test [6] was inactive.

Take `CCNc1nc(NC(C)(C)C)nc(OC)n1`: the result in test [1], in test [2], in test [3], in test [4], in test [5] and in test [6] was inactive.

Regarding `CCOC(=O)C1=NN(c2ccc(Cl)cc2Cl)C(C)(C(=O)OCC)C1` (stereo not drawn), the outcome in test [1], in test [2], in test [3], in test [5] and in test [6] was inactive.

On to `COc1ccc(C(=O)c2ccccc2)c(O)c1`, for which the result in test [1], in test [2], in test [3], in test [4], in test [5] and in test [6] was inactive.

Consider `Cc1c(O)cccc1O`, for which the result in test [1], in test [2], in test [3], in test [5] and in test [6] was inactive.

For the compound `COc1ccc(C(=O)/C(Br)=C\C(=O)O)cc1`, the AC50 in test [1] is 25.4 µM (active) and 18.6 µM (active); in test [2], 20 µM (active); in test [3], 24.3 µM (active) and 25.6 µM (active); in test [5] it was 25.5 µM (active) and 10.5 µM (active). Further, the result in test [6] was inactive.

For `O=C1CCCCCCCCCCCN1`, the outcome in test [1], in test [2], in test [3], in test [5] and in test [6] was inactive.

With `Nc1cccc(N)n1`, the result in test [1], in test [2], in test [3], in test [5] and in test [6] was inactive.

As for `CCN1CN(CC)CN(CC)C1`, the outcome in test [1], in test [2], in test [3], in test [5] and in test [6] was inactive.

With `C=CC(=O)OCCCCCCOC(=O)C=C`, the AC50 was 13.2 µM (active) in test [1]; 7.22 µM (active) in test [2]; 6.04 µM (active) in test [3]; 20 µM (active) in test [5]; 34.4 µM (active) in test [6].

Turning to `C=CCCCCCCCCC=O`, the outcome in test [1], in test [2], in test [3], in test [5] and in test [6] was inactive.

On to `CC(C)c1cccc(C(C)C)c1N`, for which the outcome in test [1], in test [2], in test [3], in test [5] and in test [6] was inactive.

With `CC/C=C\CCOC(=O)c1ccccc1O`, the result in test [1], in test [2] and in test [3] was inactive. For the same compound, the AC50 in test [5] was 34.2 µM (active); in test [6], 31.1 µM (active).

Regarding `CC/C=C\C/C=C\C/C=C\CCCCCCCC(=O)OC`, the half-maximal activity concentration (AC50) in test [1] was 21.6 µM (active); in test [2], 13.5 µM (active); in test [3] it was 12 µM (active); in test [5], 11.1 µM (active); in test [6] it was 9.7 µM (active).

With `CCOC(=O)/C=C\C(=O)OCC`, the result in test [1], in test [2], in test [3], in test [5] and in test [6] was inactive.

For `CC1(C)CC(O)CC(C)(C)N1[O]`, the outcome in test [1], in test [2], in test [3], in test [4], in test [5] and in test [6] was inactive.

As for `CC(Cl)COP(=O)(OCC(C)Cl)OCC(C)Cl` (stereo not drawn), the outcome in test [1], in test [2], in test [3], in test [5] and in test [6] was inactive.

On to `CCCCCCCCCCCC(C)=O`, for which the result in test [1], in test [2], in test [3], in test [4], in test [5] and in test [6] was inactive.

As to `C=CC(=O)OCC(C)OCC(C)OCC(C)OC(=O)C=C` (stereo not drawn), the AC50 in test [1] was 11.5 µM (active); in test [2] it was 5.07 µM (active); in test [3], 7.92 µM (active); in test [5], 30.1 µM (active); in test [6], 30.4 µM (active).

With `O=C(O)C(F)(F)C(F)(F)C(F)(F)C(F)(F)C(=O)O`, the outcome in test [1], in test [2], in test [3], in test [5] and in test [6] was inactive.

As usually defined, the AC50 is the concentration at which the activity in the assay is half-maximal.
